The panel holds about 83,000 compounds, 20% with a hit somewhere; the sample as a whole holds those more often.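 Growth was measured after 48 h exposure to one concentration of compound in 96-well plates. Values under 10 count as active.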 Active and inactive are the calls of the source.
These molecules were tested on HL-60(TB) leukemia (assay: NCI-60 one-dose screen, 48 h (100 = growth as untreated, 0 = no growth, -100 = all killed)). Conditions: 10 µM unless noted.
For `COC(=O)[C@]12CC[C@@H](C)[C@H](C)[C@@H]1C1=CC[C@@H]3[C@@]4(C)C[C@@H](OC(=O)c5ccco5)[C@H](O)[C@@](C)(CO)[C@@H]4[C@H](O)C[C@@]3(C)[C@]1(C)CC2`, the growth was -79.6% (active). In the case of `C=CCCC(=O)N1C=CC(=O)[C@H](O)[C@@H]1/C=C/c1ccccc1`, the growth is reported as 32.2% [100 µM] (inactive). In the case of `CC(=O)[C@H]1CC[C@]2(C)[C@@H]1CC[C@@H]1[C@@]3(C)CC(CCC#N)(CCC#N)C(=O)C(C)(C)[C@@H]3CC[C@]12C`, the growth is reported as 103% (inactive). In the case of `[2H]C([2H])([2H])Oc1cc(F)ccc1/C=C/C(=O)/C=C(/C=C/c1ccc(F)cc1OC([2H])([2H])[2H])OB(F)F`, the growth is reported as 11.6% (inactive). `COc1cc(C)c(Cc2cnc(N)nc2N)cc1OC` was tested, and the growth was 129% (inactive). For `COc1cc(C=O)ccc1OC1OC(COC(C)=O)C(OC(C)=O)C(OC(C)=O)C1OC(C)=O` (stereo not given), the growth was 106% (inactive). With `Cc1ccc2c(C(C[N+](=O)[O-])c3ccccc3)c(-c3ccccc3)[nH]c2c1` (stereo not given) the growth was -10.4% [9.5 µM] (active). For `CCCCCCN(CCCCCC)CC(O)c1cccc2ccc(Cl)cc12` (stereo not given), the growth was 69.5% (inactive). In the case of `CCN1C(=O)N(CC)C2C1N=C(SCc1ccc(Cl)cc1)N2/N=C/C=C/c1ccccc1OC` (stereo not given), the growth is reported as 37.9% (inactive). `CCN(CC)C12CCCCC1(C)C(C#N)(C#N)C(C#N)=C(N)O2` (stereo not given) was tested, and the growth was 72.5% (inactive). For `Cc1ccc(C(=NN=C(N)N)c2ccc(C)cc2)cc1`, the growth was -28% (active). `O=S(=O)(Nc1ccsc1-c1nc(-c2ccccc2)no1)c1cc(Cl)cc(Cl)c1` was tested, and the growth was 119% (inactive). For `CCN1CCCC(N2c3ccccc3Sc3ccccc32)C1` (stereo not given), the growth was 93.1% (inactive). In the case of `O=[N+]([O-])c1ccc(-c2cc3c(Nc4ccc(OCc5cccc(Cl)c5)c(Cl)c4)ncnc3s2)cc1`, the growth is reported as 44.2% (inactive). In the case of `COc1ccc(OC)c(N(CCN2C(=O)c3ccccc3C2=O)C(=O)CCl)c1`, the growth is reported as -63.3% (active). For `N#C/C(=C\c1cc(O)c(O)c(O)c1)C(N)=O`, the growth was 69.5% (inactive). For `Cc1cc(Cl)nc(NCc2cc(Nc3ccnc4cc(Cl)ccc34)ccc2F)n1`, the growth was 42.4% (inactive). With `O=C(CN1C(=O)/C(=C/c2ccc(Cl)cc2)SC1=S)NCCCN1CCOCC1` the growth was 98.7% (inactive). In the case of `COc1cc(-c2nc(-c3nnc(-c4cccnc4)o3)c3ccccn23)cc(OC)c1OC`, the growth is reported as 95.7% (inactive). `O=c1ccn(Cc2cn(-c3c4ccccc4nc4ccccc34)nn2)c(=O)[nH]1` was tested, and the growth was 75.7% (inactive). With `Cc1cccc(Oc2ccc(Nc3ncnc4ccc(NC(=O)CN5CCN(C)CC5)cc34)cc2Cl)c1` the growth was -40.2% (active). In the case of `O=C1Nc2ccc(Cl)cc2/C1=C\c1c(-c2ccc(F)cc2)nc2ccccn12`, the growth is reported as -37.7% (active). `CCCCCCCCCCCCCCCCCC(=O)Nc1ccc(O)cc1` was tested, and the growth was 5.77% (active). With `COc1ccc(-n2c(-c3ccc(NC(=O)CCCl)cc3)nnc2-c2cc(OC)c(OC)c(OC)c2)cc1` the growth was -12.6% (active). With `O[C@@H]1CO[C@H]2[C@@H]1OC[C@@H]2O` the growth was 98% (inactive). `Cc1cc(C)c2c(Nc3ncnc4c3sc3nc(C)cc(C)c34)n[nH]c2n1` was tested, and the growth was 99% (inactive). For `Nc1ccc(S(=O)(=O)Nc2cc(F)cc(F)c2)cc1`, the growth was 73% (inactive). With `O=C1OCC2=C1C(c1ccc(Cl)c(Cl)c1)c1cc3c(cc1N2CCO)CCC3` (stereo not given) the growth was -13.1% (active). `CN(C)c1ccc(/C=C\N=Nc2ccc(Br)cc2)cc1` was tested, and the growth was 16.6% (inactive). In the case of `Cc1ccc(/C=C2\C(=O)N(C)c3ccc(S(=O)(=O)Nc4ccc(C(C)(C)C)cc4)cc32)s1`, the growth is reported as 93.1% (inactive). For `COc1cc(/C=C/c2cn[nH]c2-c2ccc(C)cc2)cc(OC)c1OC`, the growth was 4.76% (active). In the case of `COc1ccc(/C=C2\CCCC3=C2NC(C)=NC3c2ccc(OC)c(OC)c2)cc1OC` (stereo not given), the growth is reported as -6.62% (active). For `CCOC(=O)C(COS(C)(=O)=O)(COS(C)(=O)=O)C(=O)OCC`, the growth was 104% (inactive). For `C=C(CN1CC=CCC1)[C@@H]1CC[C@]2(CO)CC[C@]3(C)[C@H](CC[C@@H]4[C@@]5(C)CC[C@H](O)C(C)(C)[C@@H]5CC[C@]43C)[C@@H]12`, the growth was 99.9% (inactive). In the case of `CC1(C)C(N)=Nc2cc(OCCCCN3Cc4ccccc4C3)c(OCC3CC3)cc21`, the growth is reported as 99.7% (inactive). In the case of `CC1(c2ccccc2)NC(=O)NC1=O` (stereo not given), the growth is reported as 104% (inactive). For `O=C(/C=C\c1ccccc1Cl)c1ccccc1`, the growth was 110% (inactive). With `COc1ccc(-c2nc(Nc3nc4ccccc4[nH]3)nc(N)c2C#N)cc1` the growth was 97.8% (inactive). With `Cc1ccc(S(=O)(=O)NCCNc2nccc(-c3c(-c4ccc(O)cc4)nc4sccn34)n2)cc1` the growth was 155% (inactive). `Cc1c2c(cc[n+]1Cc1ccccc1)c1ccc(OCc3ccccc3)cc1n2Cc1ccccc1` was tested, and the growth was -54.1% (active).
